# Experimental data as given in PubChem BioAssay AID1626 (SRMLSC, 2009).
# In all, about 220,000 compounds went through this assay and about 2,000 (0.91%) were called active. Not shown: some 2% with an inconclusive outcome. Rule as the data show it: inconclusive = inhibition above about 80% without an active follow-up result; inactive = below that; test concentration not stated here. Not all results are given here. Results with a measured potency or affinity are listed apart.
# Assay: M. tuberculosis H37Rv growth inhibitors, H37Rv strain (AID 1626);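 also: bacteria incubated seven days before Alamar blue readout; 0% = bacteria only wells and 100% = bacteria with antibiotic wells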
# Conditions: active compounds read high, concentration not given here
row,SMILES,inhibition
1,COc1ccc(/C=C2\SC(=S)NC2=O)cc1OS(=O)(=O)c1ccc(NC(C)=O)cc1,-3.97% (inactive)
2,Cc1ccccc1N(CC(=O)Nc1ccccc1C(=O)O)S(C)(=O)=O,-1.04% (inactive)
3,CCN(CC)c1nc(-c2nn[nH]n2)nc(N(CC)CC)n1,-3.01% (inactive)
4,CCOC(=O)C(=O)Nc1ccc(Oc2ccccc2)cc1,-13.3% (inactive)
5,O=C(O)/C=C\C(=O)Nc1ccc(Oc2ccccc2)cc1,-4.64% (inactive)
6,CC(C)(C)NC(=O)C1CC(=O)OC12CCOC(C)(C)C2 (centres undefined),0.06% (inactive)
7,COC(=O)CN(c1ccccc1)S(=O)(=O)c1ccc(F)cc1,-4.89% (inactive)
8,O=[N+]([O-])C(=c1ccc2c(c1)N1C3=C(CCCC3)CC3CCCCC31N=2)[N+](=O)[O-] (centres undefined),-8.62% (inactive)
9,O=C(CSCC(=O)NC1CC1)Nc1ccccc1,-9.05% (inactive)
10,O=C(CSCC(=O)NC1CCCC1)Nc1ccccc1,6.01% (inactive)
11,CC(=O)c1ccc(NC(=O)CSCCO)cc1,-4.48% (inactive)
12,CC(=O)c1ccc(NC(=O)CSC(C)C)cc1,0.93% (inactive)
13,CC(=O)Nc1ccc(S(=O)(=O)N2CCN(C(C)CCc3ccccc3)CC2)cc1 (centres undefined),-9.9% (inactive)
14,CCc1ccc(OCCCC(=O)O)c(Br)c1,-8.18% (inactive)
15,COC(=O)c1ccc(COc2ccc3c4c(c(=O)oc3c2)CCC4)o1,-7.47% (inactive)
16,Cc1cc(C)n2nc(SCC(=O)N/N=C/c3cccc(Br)c3)nc2n1,-4.74% (inactive)
17,O=C(NC1(C(F)(F)F)C(=O)Nc2c1c(=O)[nH]c(=O)n2Cc1ccco1)C1CC1 (centres undefined),1% (inactive)
18,C=CCNC(=O)CSc1nnc(-c2ccccc2Cl)n1-c1c(C)n(C)n(-c2ccccc2)c1=O,-3.15% (inactive)
19,COc1ccc(CCNC(=O)CSc2cn(Cc3cccc(C)c3)c3ccccc23)cc1OC,4.76% (inactive)
20,CCc1nc2c(c(=O)[nH]1)C1(CCCC1)Cc1ccccc1-2,12.8% (inactive)
21,O=c1[nH]c(NCCO)nc2c1C1(CCCC1)Cc1ccccc1-2,-4.7% (inactive)
22,O=c1[nH]c(NCCO)nc2c1C1(CCCCC1)Cc1ccccc1-2,-9.4% (inactive)
23,O=c1[nH]c(CN(CCO)CCO)nc2c1C1(CCCCC1)Cc1ccccc1-2,8.33% (inactive)
24,Cc1cc2c(C)nc3ccccc3c2o1,-3.45% (inactive)
25,COc1cccc2c3c(c(C)nc12)CC(C)O3 (centres undefined),-3.67% (inactive)

row,SMILES,inhibition
1,Cc1cc(C(=O)NNC(=O)CCCCC(=O)NNC(=O)c2cc(C)[nH]n2)n[nH]1,1.69% (inactive)
2,O=C(CCCSc1nc(-c2ccco2)cc(C(F)(F)F)n1)Nc1ccc2c(c1)OCO2,6.6% (inactive)
3,Cc1ccccc1Sc1ncnc2onc(C)c12,-3.01% (inactive)
4,Cc1noc2ncnc(Sc3ccccc3Cl)c12,8.85% (inactive)
5,CCn1c(SCc2ccc(C(=O)Nc3nccs3)cc2)nnc1-c1ccc(NC(C)=O)cc1,0.27% (inactive)
6,CCn1c(SCc2ccc(C(=O)Nc3nccs3)cc2)nnc1-c1ccc(N)cc1,2.31% (inactive)
7,COC(=O)CNC(=O)c1cn(CC(C)C)c(=O)c2cc(OC)c(OC)cc12,-2.81% (inactive)
8,CC1CC(=O)c2cnc(N3CCOCC3)nc2C1 (centres undefined),5.78% (inactive)
9,O=C(CSc1nnnn1C1CCCC1)NCc1ccccc1,-3.18% (inactive)
10,COc1ccc(OCC(O)Cn2c(=N)n(CCN3CCOCC3)c3ccccc32)cc1 (centres undefined),3.12% (inactive)
11,CCCCn1c(=N)n(CC(O)COc2cccc(C)c2)c2ccccc21 (centres undefined),0.69% (inactive)
12,N=c1n(CCN2CCCCC2)c2ccccc2n1CC(O)COc1ccccc1 (centres undefined),-5.72% (inactive)
13,CCCn1c(=N)n(CC(O)COc2cccc(C)c2)c2ccccc21 (centres undefined),4.16% (inactive)
14,CC(C)N1CCN(Cc2nc3c(s2)CCCC3)CC1CCO (centres undefined),-2.24% (inactive)
15,COc1cc([C@@H]2c3cc4c(cc3[C@@H](NC3CCN(Cc5ccccc5)CC3)[C@H]3COC(=O)[C@H]23)OCO4)cc(OC)c1O,51.2% (inactive)
16,CC1=C(C(=O)OCc2ccc(C)cc2)C(c2ccc(O)c([N+](=O)[O-])c2)NC(=O)N1 (centres undefined),-1.03% (inactive)
17,COc1ccc(S(=O)(=O)N(CC(=O)NCC2CCCO2)c2ccccc2)cc1OC (centres undefined),-6.11% (inactive)
18,Cc1ncn2cc(-c3ccc(Cl)cc3Cl)[nH]c(=O)c12,11.2% (inactive)
19,Cc1cc(-c2ccc(Cl)cc2Cl)c(C#N)c(=O)[nH]1,-3.23% (inactive)
20,O=c1[nH]c(=O)n(-c2ccccc2)c2c1C(C(F)(F)F)(C(F)(F)F)N=C(CCC1CCCCC1)N2,-0.92% (inactive)
21,Cc1nc(N2CCOCC2)c2c(C)c(C(=O)Nc3ccccc3Cl)sc2n1,0.57% (inactive)
22,Cc1nc(N2CCOCC2)c2c(C)c(C(=O)Nc3ccc(F)cc3F)sc2n1,-1.7% (inactive)
23,Cc1nc(N2CCCCC2)c2c(C)c(C(=O)Nc3ccccc3C(F)(F)F)sc2n1,1.26% (inactive)
24,Cc1nc(N2CCN(c3ccccn3)CC2)c2c(C)c(C(=O)Nc3ccc(F)cc3F)sc2n1,79.3% (inactive)
